Screening data deposited in PubChem BioAssay by National Center for Advancing Translational Sciences (NCATS).
Glioma ERSR ind: ER stress response induction in glioma; U87-MG GRP78 promoter luciferase reporter, 16 h; Potency, µM, for inactives: at the top dose activation, actives largely listed as activators; 420,000 compounds, 0.02% hits; AID 602332; further: series mostly up to about 76 µM; % of control where 0% means no effect; nearly all actives have a fitted effect of over 35% in size
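Stably transfected U87-MG human glioma cells carrying a GRP78-based luminescent sensor were seeded at 1000 cells/well, pin-dosed with compounds and incubated 16 h. Luciferase reagent was then added, and end-point luminescence was read after 10 min at room temperature.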
GLP-1R agonist: agonists of human GLP-1 receptor; P43220; HEK293 GLP-1R CRE-luciferase, luminescence, 4-6 h; cells express a hypersensitive GLP-1R form; Potency, µM (series often up to 45.6 µM), inactives show at the top dose activation, hits mostly activators; 380,000 compounds, 0.007% hits; AID 624172; further: % of control where 0% means no effect
GLP1R inv ag: acts as inverse agonist at human GLP-1 receptor | P43220 | HEK293 GLP-1R CRE-luciferase, luminescence, 24 h; GLP-1R form is constitutively active | Potency, µM (doses to about 38.3 µM), inactives show at the top dose activity change, negative = inhibition, most hits filed as inhibitors | 410,000 compounds, 1.6% hits | AID 624417; further: on the % scale 0 is the no-effect control and ±100 the full control effect; nearly all actives have a fitted effect of over 55% in size
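Assay principle: reduced luminescence from a cAMP-responsive reporter in HEK293 cells co-expressing a constitutively active GLP-1R. Conditions: 24 hr compound incubation, 37 deg C, 5% CO2.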
GLS inhibitor: blocks human kidney-isoform glutaminase activity; 410,000 compounds, 0.21% hits; Potency, µM (titrated, usually from 45.5 µM), for inactives: top-dose activity change, negative = inhibition, hits mostly inhibitors; O94925; GLS enzymatic activity, qHTS titration; further: on the % scale 0 is the no-effect control and ±100 the full control effect
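Human kidney-isoform GLS in 45 mM KH2PO4 pH 8.2, 0.02% Tween-20, with compound, started with 1mM L-Glutamine (added stock). Glutamate oxidase/HRP/Amplex red coupled fluorescence read at start and after 30 min at RT.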
PTHR1 agonist: agonists of human PTHR1 parathyroid hormone receptor. Q03431. HEK293 GP2 PTHR1 cells, GloSensor cAMP luminescence, 1 h. Potency, µM (doses to about 115 µM), inactives show at the highest dose activation, most hits filed as activators. 410,000 compounds, 0.075% hits. AID 743266; further: nearly all actives have a fitted effect of over 55% in size
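HEK-293-derived GP2 cells expressing PTHR1 and a GloSensor cAMP reporter, 3,000/well, plated overnight, given luciferin plus IBMX (each 0.5 mM as added) for 1 h at 37 °C, then compound for 1 h at 37 °C. Luminescence was read after 15 min at room temperature.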
ALOX12 inh: blocks human arachidonate 12S-lipoxygenase; P18054; purified 12hLO, xylenol orange hydroperoxide absorbance; Potency, µM (top dose mostly 108 µM), for inactives: at the top dose activity change, negative = inhibition, most hits filed as inhibitors; 580,000 compounds, 1.1% hits; AID 1671190; further: on the % scale 0 is the no-effect control and ±100 the full control effect
Target sequence (P18054 whole entry, looked up): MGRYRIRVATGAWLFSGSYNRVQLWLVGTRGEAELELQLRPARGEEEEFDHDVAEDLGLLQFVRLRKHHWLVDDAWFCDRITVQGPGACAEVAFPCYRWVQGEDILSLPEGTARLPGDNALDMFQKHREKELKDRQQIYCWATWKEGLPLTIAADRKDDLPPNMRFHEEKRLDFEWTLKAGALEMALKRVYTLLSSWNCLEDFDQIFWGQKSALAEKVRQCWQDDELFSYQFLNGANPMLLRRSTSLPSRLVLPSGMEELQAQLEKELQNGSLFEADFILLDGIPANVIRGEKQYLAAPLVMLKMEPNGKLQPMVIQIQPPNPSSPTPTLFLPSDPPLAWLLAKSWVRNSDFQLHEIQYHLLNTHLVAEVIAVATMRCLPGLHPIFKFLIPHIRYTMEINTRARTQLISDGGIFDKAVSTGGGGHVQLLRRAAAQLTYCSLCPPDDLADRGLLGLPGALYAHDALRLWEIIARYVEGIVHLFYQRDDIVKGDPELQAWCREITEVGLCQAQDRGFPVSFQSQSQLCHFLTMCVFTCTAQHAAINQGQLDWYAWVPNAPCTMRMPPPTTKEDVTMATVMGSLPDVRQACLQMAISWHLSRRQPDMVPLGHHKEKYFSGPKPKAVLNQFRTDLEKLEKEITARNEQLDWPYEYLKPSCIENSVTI
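Purified human 12hLO (150 nM final) in 25 mM Hepes, 0.01% Triton X-100, pH 7.0 was preincubated 15 min at room temperature with compound. Then 40 uM arachidonic acid was added, 30 min. Hydroperoxide was read by Fe-XO absorbance ratio 573/405 nm.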
* hit, by the source's call; i = inactive; u = inconclusive; x = no result shown; ! = not active in a repeat; [ ] = dose if it differs, or a comment. Hits are enriched below; roughly 2.3% of the tested compounds scored in any of these assays. The call rests on the fitted dose curve; in most records, active means well fitted curve in the direction sought with a large enough effect; inconclusive means small, poorly fitted or top-dose-only effect, or another doubt; inactive means no such curve, though single readings can be large; an effect the other way counts as inactive or inconclusive. Potency means the concentration at half of the fitted maximal effect.

SMILES | Glioma ERSR ind | GLP-1R agonist | GLP1R inv ag | GLS inhibitor | PTHR1 agonist | ALOX12 inh
CCOc1ccccc1N1CCN(CC(=O)Nc2ccc(C)cc2F)CC1 | x | x | x | x | x | -24%
Fc1ccc(C(CCCn2nnc(-c3cccnc3)n2)c2ccc(F)cc2)cc1 | -5% | -2% | 10µM* | -1% | -42% | u
CCC/C(=N\NC(=O)C(C)C)c1ccccc1 | x | x | x | x | x | -22%
CN1CCCN(C(=O)/C=C/c2ccc(Cl)cc2Cl)CC1 | 3% | -7% | 7.9µM* | 6% | -21% | -9%
O=C(COc1ccc(C(=O)c2ccccc2)cc1)OCCOc1cccc(Cl)c1 | x | x | x | x | x | -20%
COc1cccc(Nc2nc3ccc(OC)cc3s2)c1 | 5% | 16% | u | -14% | -16% | -12%
O=C(NC1CC1)c1ccc2c(c1)OCCCO2 | x | x | x | x | x | 21%
O=C(Nc1cccc(F)c1)Nc1ccc2n(c1=O)C[C@H]1C[C@@H]2CN(C(=O)c2ccc(F)cc2)C1 | x | x | x | x | x | 23%
O=C1CCN(CCc2ccccc2)CCN1[C@H](COc1ccccc1)Cc1ccccc1 | 7% | -5% | 10µM* | 2% | -32% | u
COC(=O)CN1CCN(C(c2ccccc2)c2ccccc2)CC1 | -3% | 5% | -3% | 10% | i | -10%
O=C(Nc1ccccc1)C1C2CCC3C(CCC21)C3(Cl)Cl (configuration not stated) | -2% | -4% | 6.3µM* | -3% | -10%[57.5 µM] | 57%
Cc1ccc(Oc2ncccc2/C=N/OCc2ccc(Cl)c(Cl)c2)cc1 | 2% | -8% | 10µM* | 0% | -22% | 56%
O=C(Nc1nc2c(s1)CCCC2)c1cccs1 | -6% | -8% | 10µM* | 17% | -39% | -1%
CCn1c(SCC(=O)Nc2ccc3c(c2)c2ccccc2n3CC)nnc1-c1ccco1 | -4% | 10% | u | u | -7%[57.5 µM] | 11µM*
C=CCN1C(=O)/C(=C/c2ccsc2)SC1=S | -2% | 5% | 1% | 1% | -13% | 11%
COc1ccc(CN2C[C@H]3CCCN3c3cc(Br)ccc3S2(=O)=O)cc1 | 3% | 15% | 0.89µM* | -3% | -17% | x
COc1ccccc1N1CCN(Cc2nc(N)nc(Nc3ccc(C)c(Cl)c3)n2)CC1 | -5% | -24% | 2.2µM* | -3% | -14% | -29%
CCCOc1ccc(NC(=O)COc2ccc(C)cc2)c2cccnc12 | x | x | x | x | x | 7%
COc1cccc(/C=N/n2c(C3CCCCC3)n[nH]c2=S)c1O | 0% | 11% | -5% | 7.9µM* | -7% | 20µM*
O=C(Nc1cc(S(=O)(=O)N2CCCCC2)ccc1Cl)c1ccccc1NS(=O)(=O)c1ccc(F)cc1 | -8% | -11% | 2.8µM* | 9% | i | u
Oc1c(Br)cc(Br)cc1CNc1cccc2cccnc12 | -4% | -1% | u | 16% | -49% | 14µM*
O=C(Cc1ccccn1)N1CCCC(c2nn(-c3ccccc3)c(=O)[nH]2)C1 (configuration not stated) | x | x | x | x | x | 31%
CCc1c(O)nc(SC2CC(=O)N(c3ccc(F)c(Cl)c3)C2=O)[nH]c1=O (configuration not stated) | -3% | -3% | -12% | 0% | i | u
NN1C(=O)/C(=C2/Sc3ccccc3N2CCCS(=O)(=O)O)SC1=S | -3% | 5% | 12% | 9% | i | 14µM*
NC(=O)C1CCN(C(=O)c2ccc3nc(C(F)(F)F)sc3c2)CC1 | x | x | x | x | x | -6%
SMILES | Glioma ERSR ind | GLP-1R agonist | GLP1R inv ag | GLS inhibitor | PTHR1 agonist | ALOX12 inh
CCOc1ccccc1CN1CCN(C2CCN(c3ccccc3F)CC2)CC1CCO (configuration not stated) | -4% | 2% | 11µM* | 0% | 30% | -6%
O=[N+]([O-])c1ccc2nc(-c3ccc(Cl)cc3)[nH]c2c1 | -3% | 2% | u | -3% | -42% | 20µM*
O=C(Cc1ccc(Cl)cc1Cl)N1CCN(c2ccccc2O)CC1 | x | x | x | x | x | 40µM*
CN1CCN(c2cc3c(c4c2[nH]c2ccccc24)C(=O)CC(C)(C)C3)CC1 | -4% | -4% | u | 6% | -20% | 40µM*
Fc1ccc(/C=N\Nc2cccc(F)c2)cc1 | -4% | 11% | 8% | -10% | i | 14%
CCc1cccc2c(C(=O)O)cc(-c3ccnn3CC)nc12 | x | x | x | x | x | -6%
CSc1ccc(NC(=O)c2ccc3c(c2)NC(=O)CS3)cc1 | x | x | x | x | x | -6%
Cc1c(C)n(CCN(C)C)c2ncn3nc(COc4ccc(Cl)cc4)nc3c12 | x | x | x | x | x | -22%
O=C(c1cc(-c2ccccc2)on1)N1CCOCC1 | x | x | x | x | x | 17%
Cc1cc(=S)n2cn[nH]c2n1 | x | x | x | x | x | 0.45µM*
O=C(c1cc(C2CC2)[nH]n1)N1CCC2(CC1)NC(=O)N(c1cccc(F)c1)N2 | x | x | x | x | x | 11µM*
Cc1cccc(C)c1N1CCN(C(=O)c2ccc3c(c2)OCO3)CC1 | -4% | -2% | 10µM* | 0% | -9% | u
CC(C)(C)CC(C)(C)NCC(O)COc1ccc2c(c1)CCC2 (configuration not stated) | -7% | -4% | 10µM* | -9% | i | -11%
CCOc1ccccc1NC(=S)Nc1ncccc1C | 1% | 21% | u | 8% | -27% | 11µM*
FC(F)(F)c1ccccc1Cc1c(-c2ccc(Cl)cc2)nc2ccc(Br)cn12 | 3% | -1% | -23% | 1% | 4% | 40µM*
S=C(NCCc1ccccc1)Nc1ncccn1 | 2% | 11% | 11% | -14% | -10% | u
Cc1ccc(-c2cnoc2NC(=O)CSc2nc3c(c(=O)[nH]2)CCCC3)cc1 | x | x | x | x | x | -11%
COc1ccccc1CC(=O)Nc1ccc2nc(Nc3cccc(Cl)c3)cc(C)c2c1 | -3% | -1% | u | -6% | -18% | -18%
